Unmarked numbers belong to inactive results. The source made the active and inactive calls. The call rests on the fitted dose curve; in most records, active means well fitted curve in the direction sought with a large enough effect (not every such curve was filed as active); inconclusive means small, poorly fitted or top-dose-only effect, or effect the other way, or another doubt; inactive means no such curve, though single readings can be large or run the other way.
Biological target: Pyruvate kinase PKM (Homo sapiens) (UniProt P14618)
Sequence (P14618 whole entry, looked up): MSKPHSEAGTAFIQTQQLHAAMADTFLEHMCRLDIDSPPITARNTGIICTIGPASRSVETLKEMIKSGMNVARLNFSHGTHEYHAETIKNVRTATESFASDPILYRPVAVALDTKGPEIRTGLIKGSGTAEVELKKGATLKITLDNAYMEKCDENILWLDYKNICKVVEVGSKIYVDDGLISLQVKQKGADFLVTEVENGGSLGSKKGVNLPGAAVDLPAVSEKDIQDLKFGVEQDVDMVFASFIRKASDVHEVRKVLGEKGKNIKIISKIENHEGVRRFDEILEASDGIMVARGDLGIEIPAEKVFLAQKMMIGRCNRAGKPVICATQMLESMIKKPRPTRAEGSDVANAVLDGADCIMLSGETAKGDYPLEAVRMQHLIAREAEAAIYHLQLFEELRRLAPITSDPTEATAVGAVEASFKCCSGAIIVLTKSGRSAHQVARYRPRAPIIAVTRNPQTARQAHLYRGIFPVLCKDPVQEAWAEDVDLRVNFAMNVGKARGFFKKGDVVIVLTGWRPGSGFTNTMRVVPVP
Assay: qHTS Assay for Activators of Human Muscle Pyruvate Kinase (AID 954);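 further: 0% = uninhibited enzyme and -100% = no enzyme or full thiadiazolimine inhibition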
Conditions: purified human muscle pyruvate kinase, luciferase-coupled luminescence, 1 h; series mostly up to 57.5 µM; activity change, negative = inhibition: at the top concentration
Outline: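 Purified human PKM2 (0.1 nM) with 0.5 mM PEP (Km) and 0.1 mM ADP in 50 mM imidazole pH 7.2, KCl, MgCl2, 1 h at room temperature; ATP formed read by coupled luciferase luminescence. Normalized to no-enzyme/110 uM thiadiazolimine inhibition; 0.3 nM enzyme column for activation.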

**Q.** For CC(C)NC[C@H](O)COc1cccc2[nH]ccc12, which “activity change, negative = inhibition” value is on record?
**A.** 5.32%

**Q.** For O=c1[nH]c2ccccc2n1CCCN1CCN(C(c2ccccc2)c2ccccc2)CC1, which “activity change, negative = inhibition” value is on record?
**A.** -33.7%

**Q.** C[C@@H](NC(=O)/C(C#N)=C/c1ccc(O)c(O)c1)c1ccccc1 was tested. Which “activity change, negative = inhibition” value did it give?
**A.** -17%

**Q.** For O=Nc1ccc2oc(=O)ccc2c1, which “activity change, negative = inhibition” value is on record?
**A.** 22.2%

**Q.** C=C[C@H]1CN2CC[C@@H]1C[C@@H]2[C@@H](O)c1ccnc2ccc(OC)cc12 was tested. Which outcome did it give?
**A.** inactive

**Q.** Which “activity change, negative = inhibition” value does the source give for O=C(c1cc(O)c(O)c([N+](=O)[O-])c1)c1ccccc1F here?
**A.** -5.13%

**Q.** NC(=O)C(=O)O was tested. Which “activity change, negative = inhibition” value did it give?
**A.** -12%

**Q.** With CNCC[C@H](Oc1ccc(C(F)(F)F)cc1)c1ccccc1 as the compound, how does the outcome read?
**A.** inactive

**Q.** With CCCN(CC1CC1)c1nc(C)nc(Nc2c(Cl)cc(Cl)cc2Cl)c1Cl as the compound, how does the “activity change, negative = inhibition” value read?
**A.** -4.97%

**Q.** O=S(=O)(c1cccc2c(I)cccc12)N1CCCNCC1 was tested. Which “activity change, negative = inhibition” value did it give?
**A.** -6.71%

**Q.** Which “activity change, negative = inhibition” value does the source give for COc1ccccc1CNCCCCCCNCCCCCCCCNCCCCCCNCc1ccccc1OC here?
**A.** -24.8%

**Q.** With N=C(N)SCCc1ccc(CCSC(=N)N)cc1 as the compound, how does the “activity change, negative = inhibition” value read?
**A.** 7.9%

**Q.** How did the “activity change, negative = inhibition” value turn out when O=C1C(SCCO)=C(SCCO)C(=O)c2ccccc21 was run?
**A.** -31.6%

**Q.** How did the “activity change, negative = inhibition” value turn out when N#C/C(=C\c1c[nH]c2ccccc12)C(=O)c1ccc(O)c(O)c1 was run?
**A.** -39.7%

**Q.** For NCCCCC(=O)O, which “activity change, negative = inhibition” value is on record?
**A.** -29.1%

**Q.** With NO as the compound, how does the “activity change, negative = inhibition” value read?
**A.** 3.01%

**Q.** C[N+]1(C)CCC(OC(=O)C(c2ccccc2)c2ccccc2)CC1 was tested. Which “activity change, negative = inhibition” value did it give?
**A.** -19.2%

**Q.** How did the “activity change, negative = inhibition” value turn out when NCCCCCCCCCCN was run?
**A.** -3.73%

**Q.** With CN1[C@@H]2CC[C@H]1CC(OC(c1ccccc1)c1ccccc1)C2 (stereo partly drawn) as the compound, how does the “activity change, negative = inhibition” value read?
**A.** -9.47%

**Q.** How did the “activity change, negative = inhibition” value turn out when N[C@@H](CC(=O)O)C(=O)O was run?
**A.** -11.5%

**Q.** How did the “activity change, negative = inhibition” value turn out when CN(C)c1nc2c(Br)c(Br)c(Br)c(Br)c2[nH]1 was run?
**A.** -26.3%

**Q.** How did the “activity change, negative = inhibition” value turn out when O=c1[nH]c2cc(C(F)(F)F)ccc2n1-c1cc(C(F)(F)F)ccc1O was run?
**A.** -2.44%

**Q.** How did the “activity change, negative = inhibition” value turn out when O=C(O)[C@@H]1C[C@@H](C(=O)O)N1 was run?
**A.** -11.8%

**Q.** How did the “activity change, negative = inhibition” value turn out when Cn1cc(C2=C(c3ccc(Cl)cc3Cl)C(=O)NC2=O)c2ccccc21 was run?
**A.** -28.4%

**Q.** With N[C@H](CCCP(=O)(O)O)C(=O)O as the compound, how does the “activity change, negative = inhibition” value read?
**A.** -8.68%

**Q.** How did the “activity change, negative = inhibition” value turn out when CN(C)C(N)=NCCC[C@H](N)C(=O)O was run?
**A.** -3.47%

**Q.** COc1cc2c(CCNC(C)=O)c[nH]c2cc1Cl was tested. Which “activity change, negative = inhibition” value did it give?
**A.** -12.5%

**Q.** CC(C)(C=O)Cc1cc(C(C)(C)C)c(O)c(C(C)(C)C)c1 was tested. Which “activity change, negative = inhibition” value did it give?
**A.** -6.26%

**Q.** How did the “activity change, negative = inhibition” value turn out when CN(C)c1nc(N)c(C(=O)N=C(N)N)nc1Cl was run?
**A.** -13.9%

**Q.** With COC1=C(OC)C(=O)c2ccccc2C1=O as the compound, how does the “activity change, negative = inhibition” value read?
**A.** 7.14%

**Q.** With N#C/C(=C\c1ccc(O)c(O)c1)C(=O)c1ccc(O)c(O)c1 as the compound, how does the “activity change, negative = inhibition” value read?
**A.** -16.1%

**Q.** How did the “activity change, negative = inhibition” value turn out when COC(=O)c1c(C)[nH]c(C)c1C(=O)c1ccccc1Cc1ccccc1 was run?
**A.** -11.8%

**Q.** Which “activity change, negative = inhibition” value does the source give for O=c1[nH]c2cc(Cl)c(Cl)cc2[nH]c1=O here?
**A.** -11.8%

Reference: PubChem BioAssay (NCATS)
